One experiment deals with LXRb:RXRa (NR concentration 270 nM, RXRa partner concentration 90 nM). The experiment can be described thus: PBM binding z-score (relative to random genomic background probes); higher = stronger binding; sequences stand for … in GC…GCGATTGACAGCGTAGAATGAAGG
Put shortly: (§1)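 Custom Agilent 4×180K protein-binding microarrays carried double-stranded probes. Their 34-nt variable regions held direct-repeat seeds, single-nucleotide variants, half-site ablations and random human genomic background sequences. Arrays were incubated 1 h with ligand-free nuclear receptor dimers in PBS pH 7.4, 2% milk, 0.02% Triton X-100, 1 mM DTT, 0.2 mg/mL BSA and 0.4 mg/ml salmon testes DNA. Antibodies against each partner (one per run) detected binding, and scanned fluorescence was regression-normalized. Binding z-scores use random background probes as reference.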
Sequence CCAGACAGGTGAGAAGGGAACTCAGCCTCGATTA had a PBM binding z-score of -0.208.
Regarding TAGACTAGGTCATTGGGCCAGTATAGTACGCATC, the PBM binding z-score stood at 1.56.
GCGACTGGCGCAAAGCAGGTTACCATAAGGTTGG: the PBM binding z-score was -0.683.
On the same count and under the same terms, in the case of CATACTGGGCCAAAGGTCATTGATTCCAATGCTC it was 5.17.
In the case of CCTAATGGGCCAAAAAGGTCATTGATGCCGATAA, the PBM binding z-score is 4.2.
For CCTAGTTGGTCAGGAGGTCACACCCCGGATATGA, the PBM binding z-score was 3.15.
ACAGACAGGTGAGTGAACGTAACTCAGCTGGACG registered a PBM binding z-score of -0.436.
In turn, TGAATGAGGTTCAAGATCAGGGAACGTGGCGTCG returned a PBM binding z-score of 0.185.
CCGACTGGGGGAAGGTTACCATAACGCACAGCCA showed a PBM binding z-score of 2.11.
The sequence TAGCCTAGGTCAGATCGCGCCAGTATACGCTATA showed a PBM binding z-score of 1.09.
Sequence CGAACGAGGCCATGAGTTGATAGCAAATGCCGAT registered a PBM binding z-score of -0.483.
TCTTGTAGATCAACAGAGGTTAAGAAAGTGCGCT came in with a PBM binding z-score of 2.19.
On to GCTCGGAGGACAAGGTCAGAGCCTTGTCCGTAGA, for which the PBM binding z-score came to 1.59.
Turning to ATCGAAAGGTCGTGAGGTGAGTATGCAGAAAGGC, the PBM binding z-score was found to be 2.91.
The sequence CCTGCTAGGTCATGATCAGCTAATCTACAGTATG showed a PBM binding z-score of 1.94.
Regarding CCTCGGAGGACAACAGGTGGTCAGAGCTGCCAGA, the PBM binding z-score is -0.782.
Turning to CCGAGTAGGTCATGGGGCATTCAGGCAACGGTGA, the PBM binding z-score amounted to 2.42.
Take CGTCAAAGTTCAAGGTAACGTACCAGAAAGCAGC: the PBM binding z-score was 3.47.
Same read-out and setting: as for CGAACTAGGTCACTGACAGGACAGTGAATAGTAA, the figure is 1.64.
The sequence CCTACTGGGCCACGAAAGGTCATTGCTTCAGTGA gave a PBM binding z-score of 4.45.
Regarding CAAACTAGATCACCGGAAGGTCAAAGTCCGCATG, the PBM binding z-score was 3.19.
Sequence CCTAGTTGGTCAATGTCACACACGCTATAGGTAC returned a PBM binding z-score of 1.1.
Still for that read-out and setting: as for CCTACTGGGCCATCACGTCATTGATATCAACGTT, the figure is 0.0401.
Consider GCGACTGGGGCAAAGCAGGTTACCATAAGGTTGG, for which the PBM binding z-score is 0.0291.
In the case of TCTGCTAGGTCAACGATGGTCAGCTACTCTGCTA, the PBM binding z-score is 1.48.
As to ACAAGCAGGCCAAGGGTCACTCAAGATTAGTCCG, the PBM binding z-score was 2.56.
CCTAGCAGGCCAAGGTCACTCAAGCATTTCGCTT gave a PBM binding z-score of 2.51.
Sequence TCTCGGAGGACACGAAGGTCAGACCTTTCCAGAG came in with a PBM binding z-score of 1.41.
Take GTACCAAGGTGAATAGGTCGTTAATGAGTAGGCG: the PBM binding z-score is 0.302.
TCTATTAGTTGATGGGCAACCGACGAGTCCGTTT yielded a PBM binding z-score of 0.186.
Same read-out and setting: in the case of CGAACTAGGGCATCCAGGACAGTGAATACATTGA it was -0.431; in that of TTACCTAGGTGAAGGTCGTTGATCCCTCTGTAGA, 1.6; in that of CGGACTGGGGCAAGGTTACCATAACGCACAGCCA, 1.05.
The sequence ACTATTAGTTGACTTAGGGCAACCGTTACGACGC gave a PBM binding z-score of 0.434.
With CCGACTGGGGCTAAGGTTACCATACTCAGTACGA, the PBM binding z-score is 0.815.
Consider AGAACGAGGGCATGCTGAGTTGATAGCAGAGTAG, for which the PBM binding z-score was -0.164.
On the same count and under the same terms, in the case of ATATGTAGGTTATCGGTTCATTCAGTTTGCGCAT it was 1.71; in that of TCATATAGGTAAACAGTTGAAAGTCCGTAAGTTA, 1.15.
Consider CAAACTACGTCACCGGAAGGTCAAAGTCCGCATG, for which the PBM binding z-score was 3.48.

The next experiment concerns LXRb homodimer (NR concentration 270 nM). The description is as above. The procedure, abridged: as §1
CCAGACAGGTGAGAAGGGAACTCAGCCTCGATTA registered a PBM binding z-score of -0.526.
As to TAGACTAGGTCATTGGGCCAGTATAGTACGCATC, the PBM binding z-score is 0.785.
Still for that read-out and setting: in the case of GCGACTGGCGCAAAGCAGGTTACCATAAGGTTGG it was -1.4; in that of CATACTGGGCCAAAGGTCATTGATTCCAATGCTC, 1.29; in that of CCTAATGGGCCAAAAAGGTCATTGATGCCGATAA, 0.435.
CCTAGTTGGTCAGGAGGTCACACCCCGGATATGA had a PBM binding z-score of 0.855.
ACAGACAGGTGAGTGAACGTAACTCAGCTGGACG had a PBM binding z-score of -0.532.
Same read-out and setting: as for TGAATGAGGTTCAAGATCAGGGAACGTGGCGTCG, the figure is -0.0166; as for CCGACTGGGGGAAGGTTACCATAACGCACAGCCA, 2.85.
TAGCCTAGGTCAGATCGCGCCAGTATACGCTATA: the PBM binding z-score was -0.19.
Take CGAACGAGGCCATGAGTTGATAGCAAATGCCGAT: the PBM binding z-score was -1.01.
TCTTGTAGATCAACAGAGGTTAAGAAAGTGCGCT showed a PBM binding z-score of -0.36.
Sequence GCTCGGAGGACAAGGTCAGAGCCTTGTCCGTAGA returned a PBM binding z-score of -0.419.
As to ATCGAAAGGTCGTGAGGTGAGTATGCAGAAAGGC, the PBM binding z-score was 0.303.
In turn, CCTGCTAGGTCATGATCAGCTAATCTACAGTATG came in with a PBM binding z-score of -0.0541.
Turning to CCTCGGAGGACAACAGGTGGTCAGAGCTGCCAGA, the PBM binding z-score was -1.09.
On to CCGAGTAGGTCATGGGGCATTCAGGCAACGGTGA, for which the PBM binding z-score is -0.503.
Turning to CGTCAAAGTTCAAGGTAACGTACCAGAAAGCAGC, the PBM binding z-score is 1.03.
For the sequence CGAACTAGGTCACTGACAGGACAGTGAATAGTAA, the PBM binding z-score is -0.225.
On to CCTACTGGGCCACGAAAGGTCATTGCTTCAGTGA, for which the PBM binding z-score is 0.134.
Same read-out and setting: in the case of CAAACTAGATCACCGGAAGGTCAAAGTCCGCATG it was 1.2.
In turn, CCTAGTTGGTCAATGTCACACACGCTATAGGTAC registered a PBM binding z-score of 1.1.
Still for that read-out and setting: in the case of CCTACTGGGCCATCACGTCATTGATATCAACGTT it was -0.225; in that of GCGACTGGGGCAAAGCAGGTTACCATAAGGTTGG, -1.39.
TCTGCTAGGTCAACGATGGTCAGCTACTCTGCTA: the PBM binding z-score is -0.302.
ACAAGCAGGCCAAGGGTCACTCAAGATTAGTCCG showed a PBM binding z-score of -0.322.
The same measure, in the same setting: in the case of CCTAGCAGGCCAAGGTCACTCAAGCATTTCGCTT it was -0.42.
Still for that read-out and setting: as for TCTCGGAGGACACGAAGGTCAGACCTTTCCAGAG, the figure is -0.66.
Still for that read-out and setting: as for GTACCAAGGTGAATAGGTCGTTAATGAGTAGGCG, the figure is -0.312; as for TCTATTAGTTGATGGGCAACCGACGAGTCCGTTT, 0.322.
Consider CGAACTAGGGCATCCAGGACAGTGAATACATTGA, for which the PBM binding z-score was -0.651.
Sequence TTACCTAGGTGAAGGTCGTTGATCCCTCTGTAGA displayed a PBM binding z-score of -0.843.
As to CGGACTGGGGCAAGGTTACCATAACGCACAGCCA, the PBM binding z-score is -0.449.
With ACTATTAGTTGACTTAGGGCAACCGTTACGACGC, the PBM binding z-score was 0.514.
Take CCGACTGGGGCTAAGGTTACCATACTCAGTACGA: the PBM binding z-score is -0.943.
On the same count and under the same terms, in the case of AGAACGAGGGCATGCTGAGTTGATAGCAGAGTAG it was -1.15; in that of ATATGTAGGTTATCGGTTCATTCAGTTTGCGCAT, 1.17; in that of TCATATAGGTAAACAGTTGAAAGTCCGTAAGTTA, 0.267.
On the same count and under the same terms, as for CAAACTACGTCACCGGAAGGTCAAAGTCCGCATG, the figure is 1.01.

The record behind these values is the supplement of paper PMC6555819.
